Source: PubChem
Most compounds without a hit are left out; they make up all but 6.2% or so of the library.
KB-V1 cytotox: kills drug-selected multidrug resistant KB-V1 cells | Potency, µM (top dose mostly 46.1 µM), actives largely listed as cytotoxic | actives 3.4% (n = 400,000) | KB-V1 MDR cells viability, CellTiter-Glo, 72 h; also: % is scaled to controls: 0 for no effect and ±100 for the full control effect; nearly all actives have a fitted effect of over 60% in size
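KB-V1 cells (P-gp-expressing MDR subline of KB-3-1) in phenol-red-free DMEM with 10% FBS were exposed to library compounds over a concentration series for 72 h at 37 degrees C. Viability read by CellTiter-Glo luminescence; concentration-effect curves fitted after normalization.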
KB-3-1 cytotox: kills parental KB-3-1 adenocarcinoma cells; KB-3-1 viability, CellTiter-Glo ATP luminescence, 72 h; actives 1.4% (n = 400,000); AID 1347075; Potency, µM (highest dose often 46.1 µM), most hits filed as cytotoxic; also: % is scaled to controls: 0 for no effect and ±100 for the full control effect; nearly all actives have a fitted effect of over 60% in size
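Parental KB-3-1 adenocarcinoma cells in phenol-red-free DMEM with 10% FBS were pin-treated with compounds at several concentrations, incubated 72 h at 37 °C, and viability read by CellTiter-Glo luminescence; concentration-effect curves were fitted after normalization.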
HT1080NT lethal: kills 2HG-producing HT-1080-NT fibrosarcoma cells; AID 686970; Potency, µM (doses to about 46.1 µM), for inactives: at the highest dose activity, negative = less viability, hits mostly cytotoxic; actives 1.6% (n = 360,000); HT-1080-NT fibrosarcoma viability, CellTiter-Glo ATP luminescence, 48 h;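 also: NT is the 2HG producing partner of a matched IDH1 knockdown line; 0% = DMSO-treated cells and -100% = media-only wells without cells; nearly all actives have a fitted effect of over 55% in size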
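750 cells/well, RPMI + 5% FBS; 2 h settle, compound pin-transfer, 48 h at 37 degrees C. CellTiter-Glo 10 min RT, luminescence. Normalized to DMSO and media-only wells.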
ATXN viability: cell viability loss in ATXN counter-screen; S2 cells (HEK-293 line with an ATXN2-luciferase reporter) viability, CellTiter-Fluor protease fluorescence, 24 h; Potency, µM (highest dose often 56.7 µM), hits mostly cytotoxic; actives 0.49% (n = 400,000); AID 651635; also: nearly all actives have a fitted effect of over 40% in size
ATXN2 expr inh: inhibitors of ATXN2 expression | HEK-293 ATXN2-luciferase reporter, luminescence, 24 h | Potency, µM (doses to about 57 µM), without a hit: at the highest dose activity change, negative = inhibition, most hits filed as inhibitors | actives 0.72% (n = 360,000) | AID 1745845; also: % is scaled to controls: 0 for no effect and ±100 for the full control effect; nearly all actives have a fitted effect of over 55% in size
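qHTS (up to 57 uM final) was run with 24 h compound exposure of reporter cells at 37 °C. Each well was multiplexed: SteadyGlo luminescence measured ATXN2-luciferase expression after a fluorogenic Gly-Phe-AFC viability readout (25 uM final).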
HT1080 IDH1KD tx: toxicity to HT-1080 IDH1 knockdown cells (counter line). AID 686971. Potency, µM (titrated, usually from 46.1 µM), for inactives: at the highest dose activity, negative = toxicity, actives largely listed as cytotoxic. HT-1080 IDH1 knockdown viability, ATP luminescence, 48 h. actives 2% (n = 360,000);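 also: 0% = DMSO wells and -100% = cell-free medium wells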
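Using the IDH1-knockdown HT-1080 line run in the same batch and compound series as the NT line, viability after 48 h at 37 °C was determined by CellTiter-Glo luminescence and expressed as % activity.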
The depositor's hits bear a star. Calls follow the shape of the dose curve; as a rule, active = well fitted curve in the direction sought with a large enough effect; inconclusive = small, poorly fitted or top-dose-only effect, or another doubt; inactive = no such curve, though single readings can be large; an effect the other way counts as inactive or inconclusive. Potency is read from the fitted curve at half-maximal effect.

`CC(C)(C)OC(=O)N1CCC[C@H]1C(=O)NCc1ccc(F)cc1F` gave KB-V1 cytotox inconclusive, KB-3-1 cytotox inactive, HT1080NT lethal 8.8%, ATXN viability inactive, ATXN2 expr inh 0.6% and HT1080 IDH1KD tx 12.5%.
`COc1cc2c(cc1OC)C(C)N(CCN1C(=O)c3ccccc3C1=O)CC2` (configuration not stated) gave KB-V1 cytotox inactive, KB-3-1 cytotox inactive, HT1080NT lethal -1.4%, ATXN viability inactive and HT1080 IDH1KD tx -0.2%.
`COC(=O)NC(=S)Nc1ccc(Oc2ccc(Cl)cc2Cl)c(Cl)c1` gave KB-V1 cytotox inconclusive, KB-3-1 cytotox 14.6µM*, HT1080NT lethal 16.4µM*, ATXN viability inconclusive, ATXN2 expr inh -30.1% and HT1080 IDH1KD tx 20.6µM*.
`CC(C)C(=O)N1CCN(c2ccc(NC(=O)COc3ccccc3[N+](=O)[O-])cc2)CC1` gave KB-V1 cytotox 18.4µM*, KB-3-1 cytotox inconclusive, HT1080NT lethal inconclusive, ATXN viability inconclusive, ATXN2 expr inh inconclusive and HT1080 IDH1KD tx inconclusive.
CN(C)CC(C)(O)c1ccc2c(c1)CN(Cc1cccn1-c1cccnc1)CCO2 (configuration not stated) was read as ATXN viability inactive.
CCCN1C(=O)c2[nH]nc(-c3cc(Cl)c(C)cc3O)c2C1c1ccc(O)c(OC)c1 (configuration not stated) was read as KB-V1 cytotox inactive, KB-3-1 cytotox inactive, HT1080NT lethal inconclusive, ATXN viability inactive, ATXN2 expr inh 13.9% and HT1080 IDH1KD tx 16.4µM*.
For CCN(Cc1ccncc1)C(=S)Nc1ccc(Cl)cc1 the results were KB-V1 cytotox inconclusive, KB-3-1 cytotox inactive, HT1080NT lethal -2.8%, ATXN viability inactive, ATXN2 expr inh -4.1% and HT1080 IDH1KD tx -10.7%.
`COc1ccccc1N1CCN(C(=O)c2sc3nc(-c4ccc(F)cc4)cn3c2C)CC1` gave KB-V1 cytotox inactive, KB-3-1 cytotox inconclusive, HT1080NT lethal -14.9%, ATXN viability inconclusive, ATXN2 expr inh inconclusive and HT1080 IDH1KD tx -13.0%.
CN(C)CCCN(C(=O)C1=COCCO1)c1nc2ccc(Br)cc2s1 was read as KB-V1 cytotox inconclusive, KB-3-1 cytotox inconclusive, HT1080NT lethal 20.6µM*, ATXN viability inconclusive, ATXN2 expr inh inconclusive and HT1080 IDH1KD tx 23.1µM*.
For O=C(NC(c1cccnc1)C(F)(F)F)c1cc(COc2ccc3c(c2)CCCC3)on1 (configuration not stated) the results were KB-V1 cytotox inconclusive, KB-3-1 cytotox 20.6µM*, HT1080NT lethal -15.7%, ATXN viability inconclusive, ATXN2 expr inh -17.0% and HT1080 IDH1KD tx -23.3%.
`COc1ccccc1Oc1coc2cc(OC(=O)N3CCOCC3)ccc2c1=O` gave KB-V1 cytotox 23.1µM*, KB-3-1 cytotox inconclusive, HT1080NT lethal 3.1%, ATXN viability inconclusive, ATXN2 expr inh -2.6% and HT1080 IDH1KD tx 4.1%.
Screening CCCCCN1C(C(=O)c2ccccc2)=C(OC(=O)CC)c2ccccc2S1(=O)=O returned KB-V1 cytotox inactive, KB-3-1 cytotox inconclusive, ATXN viability inconclusive and ATXN2 expr inh -20.0%.
For CC1CCCCN1c1cc(C#N)c(C#N)cc1[N+](=O)[O-] (configuration not stated) the results were KB-V1 cytotox inactive, KB-3-1 cytotox inactive, HT1080NT lethal 5.0%, ATXN viability inactive, ATXN2 expr inh -6.1% and HT1080 IDH1KD tx 25.9%.
`Cc1cc(C)cc(OCC(=O)Nc2cccc(-c3nnc(-c4ccco4)o3)c2)c1` gave KB-V1 cytotox 14.6µM*, KB-3-1 cytotox inactive, HT1080NT lethal -2.0%, ATXN viability inactive, ATXN2 expr inh 9.5% and HT1080 IDH1KD tx 10.1%.
`NC(=O)C(OC(=O)CNC(=O)C1CCCCC1)c1ccccc1` (configuration not stated) gave KB-V1 cytotox inactive and KB-3-1 cytotox inconclusive.
O=C1C(=Cc2ccccc2Cl)CCc2ccccc21 was read as KB-V1 cytotox inconclusive, KB-3-1 cytotox 20.6µM*, HT1080NT lethal inconclusive, ATXN viability inactive, ATXN2 expr inh 3.7% and HT1080 IDH1KD tx inconclusive.
Screening Cc1nc2cc(NC(=O)[C@@H]3C[C@@H](Sc4ccccn4)CN3Cc3ccccc3)ccc2s1 returned ATXN viability inactive.
